KB-V1 cytotox – KB-V1 MDR subline cytotoxicity; KB-V1 MDR cells viability, CellTiter-Glo, 72 h; Potency, µM (doses to about 46.1 µM), usual class: cytotoxic; 400,000 tested, 3.4% active; also: nearly all actives have a fitted effect of over 60% in size
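Potencies derive from concentration-effect curves fitted to normalized luminescence (CellTiter-Glo) of KB-V1 cells treated for 72 h at 37 degrees C in phenol-red-free DMEM containing 10% FBS.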
HT1080-NT tox – kills 2HG-producing HT-1080-NT fibrosarcoma cells | HT-1080-NT fibrosarcoma viability, CellTiter-Glo ATP luminescence, 48 h | Potency, µM (titrated, usually from 46.1 µM), usual class: cytotoxic | 360,000 tested, 1.6% active | AID 686970;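 also: NT is the 2HG producing partner of a matched IDH1 knockdown line; nearly all actives have a fitted effect of over 55% in size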
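Compounds were tested in concentration-response format on HT-1080-NT cells for 48 hours at 37 degrees C. Cell viability came from CellTiter-Glo luminescence; curves were classified by r2, response magnitude and activity.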
SW480 rereplic – inducers of DNA re-replication in SW480 colon cancer cells | SW480 DNA re-replication, Hoechst DNA content imaging, 48 h | Potency, µM (top dose mostly 46.1 µM), hits mostly activators | 340,000 tested, 1.8% active; also: nearly all actives have a fitted effect of over 55% in size
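Cells (250 per well) received 23 nL compound or DMSO by pin tool and were kept 48 hr at 37 C, 5% CO2. Nuclei were then stained with Hoechst for 40 min and scanned for DNA content.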
HT1080 IDH1KD tx – HT-1080 IDH1 knockdown cell toxicity (counter line) | AID 686971 | 360,000 tested, 2% active | Potency, µM (top dose mostly 46.1 µM), actives largely listed as cytotoxic | HT-1080 IDH1 knockdown viability, ATP luminescence, 48 h
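CellTiter-Glo luminescence after 48 h compound exposure at 37 degrees C of IDH1-knockdown HT-1080 cells in 5% FBS RPMI. %Activity scaled between DMSO wells and cell-free media wells, with curves fitted and assigned curve classes.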
MCF10A rereplic – DNA re-replication induction in MCF 10a cells | MCF 10A DNA re-replication, Hoechst nuclear intensity, 48 h | Potency, µM (highest dose often 46.1 µM), actives largely listed as activators | 350,000 tested, 2.9% active | AID 624296; also: nearly all actives have a fitted effect of over 50% in size
KB-3-1 tox – KB-3-1 parental cell cytotoxicity. KB-3-1 viability, CellTiter-Glo ATP luminescence, 72 h. 400,000 tested, 1.4% active. Potency, µM (top dose mostly 46.1 µM), actives largely listed as cytotoxic. AID 1347075; also: nearly all actives have a fitted effect of over 60% in size
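Luminescent ATP read-out (CellTiter-Glo) measures survival of drug-naive KB-3-1 cells after 72 h compound exposure at 37 °C. Titration series was screened from lowest to highest concentration, with DMSO vehicle plates as background controls.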
Hits are given with their value; i = inactive; ? = inconclusive; nt = no result shown. Hits are enriched below; roughly 8% of the tested compounds scored in any of these assays. Calls follow the shape of the dose curve; as a rule, active = well fitted curve in the direction sought with a large enough effect; inconclusive = small, poorly fitted or top-dose-only effect, or another doubt; inactive = no such curve, though single readings can be large; an effect the other way counts as inactive or inconclusive.

SMILES | KB-V1 cytotox | HT1080-NT tox | SW480 rereplic | HT1080 IDH1KD tx | MCF10A rereplic | KB-3-1 tox
S=C(NCCc1ccccn1)Nc1ccccc1Cl | i | i | 9.2µM | i | i | i
COc1cc(N2CCCC2)c(OC)cc1/C=C(/C#N)c1ccc(Br)cc1 | i | i | i | i | 23.1µM | i
O=c1c2ccccc2nnn1CSc1ccc2c(c1)OCCO2 | 23.1µM | i | i | i | i | i
Cc1cc(CNC(=O)COC(=O)c2ccc(Cl)c(N)c2)cc(C)c1O | i | i | i | i | i | i
CCOC(=O)c1ccc(/C=C2/C=C(c3ccccc3)N(c3ccc(Cl)c(C(=O)O)c3)C2=O)cc1 | i | 25.9µM | i | 9.2µM | 20.6µM | ?
Cc1ccc(C(=O)CN2/C(=C(\O)c3ccccc3)C(=O)c3ccccc3S2(=O)=O)c(C)c1 | 2.3µM | ? | ? | ? | ? | ?
COc1cc(Nc2nc3ccccc3n3nnnc23)cc(OC)c1OC | i | i | i | i | 29µM | i
CC1CN(CCc2ccccc2)c2nc3c(c(=O)[nH]c(=O)n3C)n2C1 (stereo unspecified) | ? | i | i | i | i | i
CCCNC(=O)c1cc2nc(-c3ccc(Br)cc3)cc(C(F)(F)F)n2n1 | i | nt | nt | nt | nt | i
O=C(Nc1c(C(=O)O)[nH]c2ccccc12)NC1CCCCC1 | i | i | i | i | i | i
COc1ccc2[nH]cc(CCCN3C(=O)c4ccccc4C3=O)c2c1 | 23µM | i | ? | i | ? | i
O=C(O)c1cnc2ccc(Cl)cc2n1 | i | i | nt | i | nt | i
CCC1CSC(Nc2ccc(C(=O)/C=C/c3ccc(OC)c(OC)c3)cc2)=N1 (stereo unspecified) | 2.9µM | ? | ? | ? | ? | ?
COC(=O)C1=C(COc2ccc(C=O)cc2OC)NC(=O)NC1c1cc(C)ccc1C (stereo unspecified) | 21µM | i | i | i | i | ?
CN1CCc2c(sc(NC(=O)CS(=O)(=O)c3ccccc3)c2C(N)=O)C1 | i | i | i | i | i | i
Cc1ccc(C(=O)Nc2nc(-c3ccccn3)cs2)cc1S(=O)(=O)N1CCOCC1 | ? | 18µM | ? | 4.6µM | 21µM | i
O=C(NCCc1ccccc1)c1ccccc1Cl | i | i | i | i | i | i
COc1ccccc1COCC(O)CNCCc1ccc(C(F)(F)F)cc1 (stereo unspecified) | i | i | ? | i | i | i
COc1cc(NC(=O)Cn2nc(C(F)(F)F)c(Br)c2C)cc([N+](=O)[O-])c1 | 18.4µM | i | i | i | i | i
O=C(Nc1ccc(N2CCOCC2)cc1)Nc1ccc(Cl)c(Cl)c1 | 18µM | ? | i | ? | i | ?
Cn1c(=O)cc(OCC(=O)NCCCN2CCN(c3cccc(Cl)c3)CC2)c2ccccc21 | i | i | i | i | i | i
COc1ccc(-n2c(=S)[nH]c3cc(C(=O)NCc4ccco4)ccc3c2=O)cc1OC | i | i | i | i | i | i
CC(=O)c1ccc(NC(=O)CN2CCC(NC(=O)c3ccccc3C)CC2)cc1 | i | i | nt | i | nt | i
CCc1ccc(-c2cc(C)no2)cc1S(=O)(=O)Nc1ccc(Cl)cn1 | i | i | i | i | i | i
Nc1nc(SCC(=O)Nc2ccccc2Sc2ccccc2)n[nH]1 | 14.6µM | i | i | i | i | i
SMILES | KB-V1 cytotox | HT1080-NT tox | SW480 rereplic | HT1080 IDH1KD tx | MCF10A rereplic | KB-3-1 tox
Cn1cc(Br)c(C(=O)NN2C(=O)C3C4C=CC(C5CC45)C3C2=O)n1 (stereo unspecified) | i | i | i | i | ? | i
Cc1ccc(S(=O)(=O)N(CC(=O)NCCSc2ccccn2)c2ccc(C)c(C)c2)cc1 | i | i | i | i | i | i
COc1ccc(/C=C/C(=O)c2ccc(NC3=NCCCS3)cc2)cc1OC | ? | ? | ? | ? | ? | i
Cc1cc(C)c2nc(N3C(=O)C(O)=C(C(=O)c4ccco4)C3c3cccc(O)c3)sc2c1 (stereo unspecified) | ? | i | i | i | 21µM | i
Cn1cccc1C(=O)OCC(=O)Nc1sccc1C#N | 16µM | i | i | i | i | ?
S=C(Nc1ccccc1)N1CCCN1c1ccccc1 | i | i | i | i | i | i

Assay outcomes as filed in PubChem BioAssay.
